Experimental findings from PubChem BioAssay (NCI) are described below.

Where “and” joins values, the source holds several entries; their conditions need not be identical. Equal values may be shown once. About 83,000 compounds went through this panel and 20% of them were active in at least one assay; those are over-represented in the sample as a whole.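 Single-dose data. Exposure time 48 hours. Values below 10 considered active.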 Where a structure was tested more than once in an assay, its records may differ in their call. Calls of active or inactive are those of the source.

In this test the test system is HCT-15 colon. Briefly: NCI-60 one-dose screen, 48 h (100 = growth as untreated, 0 = no growth, -100 = all killed). Particulars: 10 µM unless noted. As to the method:
Growth inhibition of the HCT-15 human tumor cell line is measured as a screen for anti-cancer activity. Cells are grown in 96 well plates and exposed to the test compound for 48 hours. Compounds are tested at a single concentration, which is 10^-5 M for most compounds. The reported endpoint is percent growth (GI% or GIPRCNT), where numbers from 0 - 100% represent growth inhibition, and numbers from -100% - 0 represent cell death. For example, a value of 40 represents 60% growth inhibition. A value of 0 means no net growth occurred over the course of the experiment. A value of -40 indicates 40% of cells at the beginning of the experiment died by the end of the experiment. A value of -100 means all cells are dead at the end of the experiment.
NCI-60 Human Tumor Cell Lines Screen was performed using the standard one-dose NCI protocol, which is described in more detail at https://dtp.cancer.gov/discovery_development/nci-60/default.htm.
Compounds with GIPRCNT values below 10 were considered active. Activity score was based on GIPRCNT using the following formula: […]
Score is 0 for GIPRCNT values of 100 or above, 50 for GIPRCNT values of 0, and 100 for GIPRCNT values of -100.
Turning to `O=C(c1ccccc1)C(Br)[N+](=O)[O-]` (stereo not given), the growth is 78.1% (inactive).
The same measure for `O=C(Cc1nc2cc(Cl)c(Cl)cc2nc1CC(=O)c1cccnc1)c1cccnc1`: 57.2% (inactive); for `COc1cc2c(c(OC)c1OC)-c1ccc(NCc3ccccc3)c(=O)cc1[C@@H](NC(C)=O)CC2`: 11.5% (inactive).
Then `CC(C)c1ccc(Nc2n[nH]c(=S)s2)cc1`, with 99.8% (inactive); and `C[n+]1ccccc1C[n+]1ccccc1`, with 110% (inactive).
Turning to `O=C(NOC(=O)c1ccccc1)c1ccccc1`, the growth was 101% (inactive).
With `O=C(CCl)N1c2ccccc2Sc2c1ccc1ccccc21`, the growth was 39% (inactive).
`O=[N+]([O-])c1ccc([I+]c2ccccc2)cc1`: the growth is 62.1% (inactive).
For the molecule `Nc1nc(N)c2cc(Sc3cccc(C(F)(F)F)c3)ccc2n1`, the growth is 24.3% (inactive).
The same measure for `O=C1CSC(=S)N1Cc1cccnc1`: 58.3% (inactive).
Consider `Oc1c(C(Nc2ccccc2)c2ccccc2)ccc2cccnc12` (stereo not given), for which the growth was 29.4% (inactive).
In the case of `C/C(=N\NC(=S)N1CC2CCC(CC2)C1)c1ccccn1`, the growth was 18.4% (inactive).
`CCN(CC)CCNc1ccc([N+](=O)[O-])c2sc3ccccc3c(=O)c12`: the growth was 23% (inactive).
For the molecule `O=C1/C(=C/c2ccccn2)CCc2ccccc21`, the growth is 95.3% (inactive).
For the molecule `O=C(CBr)c1ccc(OC(=O)c2ccccc2)cc1`, the growth was 101% (inactive).
Regarding `CCN(CC)CCNC(Cc1ccccc1)c1ccc(OCc2ccccc2)cc1` (stereo not given), the growth was 30.4% (inactive).
As to `O=[n+]1c2ccccc2n([O-])c2cc(Cl)ccc21`, the growth was 43.7% (inactive).
Turning to `Oc1c(Cl)cc(Cl)cc1C=NCC1CCC(CN=Cc2cc(Cl)cc(Cl)c2O)CC1` (stereo not given), the growth is 84.9% (inactive).
Then `O=C(O)c1ccc2c(c1)C(=O)c1ccccc1C2=O`, with 106% (inactive).
For `COc1cc(NC(=O)C2=C(C)NC(C)=C(C(=O)Nc3cc(OC)c(Cl)cc3OC)C2c2cccc([N+](=O)[O-])c2)c(OC)cc1Cl`, the growth is 14.3% (inactive).
The same measure for `CCN1CCCC(Nc2cc(C)nc(/N=C(/N)Nc3ccc(Cl)c(Cl)c3)n2)C1` (stereo not given): -37.2% (active); for `CN=C(N)N/N=C(\C)c1ccc2c(c1)Cc1ccccc1-2`: -81.4% (active); for `S=C1SCN(Cc2cccs2)CN1Cc1cccs1`: 96.6% (inactive).
Regarding `C/C(=N/NC(N)=S)c1ccc(C)cc1`, the growth is 79.9% (inactive).
As for `C(=N\Nc1ccc2ccccc2n1)/c1ccccn1`, the growth was 28.5% (inactive).
Then `O=[N+]([O-])c1ccc(Oc2ccccc2Cl)c([N+](=O)[O-])c1`, with 77% (inactive); and `OC(c1cc(-c2ccc(C(F)(F)F)cc2)nc(C(F)(F)F)c1)C1CCCCN1` (stereo not given), with -36.1% (active) and -65.7% (active) and 14.6% (inactive).
Then `O/N=C1\c2ccccc2-c2ccc(F)cc21`, with 74.6% (inactive); and `CCCCCCCCCCCCNCCCc1ccccc1`, with 23.9% (inactive).
Consider `O=[N+]([O-])CC(O)c1ccccc1` (stereo not given), for which the growth was 96.6% (inactive).
In the case of `CN=C(N)N/N=C(\c1ccccc1)c1ccc(Br)cc1`, the growth was 12.4% (inactive).
With `Nc1cc(-c2ccccc2)ccc1O`, the growth is 93.3% (inactive).
`CCC[CH2][Sn]1([CH2]CCC)[O]C2C(CO)OC(n3ccc(N)nc3=O)C2[O]1` (stereo not given): the growth was -59.3% (active).
On to `CC(=O)Nc1ccc(C(=O)CCl)cc1`, for which the growth was 6.54% (active).
For the molecule `Oc1ccc2ccccc2c1N=Nc1ccccn1`, the growth was 26.9% (inactive).
Turning to `c1ccc(C2NCCNC2c2ccccc2)cc1` (stereo not given), the growth is 102% (inactive).
Then `CCOC(=O)C1=NN(c2ccccc2)C(=O)/C1=C\N1C(=O)/C(=C/c2cccc(O)c2)SC1=S`, with 109% (inactive); and `C=C(C(N)=O)C(N)C(=O)O` (stereo not given), with 109% (inactive).
As to `CC(/C=N/NC(N)=S)Cc1ccc(C(C)C)cc1` (stereo not given), the growth was 80.2% (inactive).
Then `COC(=O)Nc1nc2ccc(C3(c4ccc(F)cc4)OCCO3)cc2[nH]1`, with 25.9% (inactive).
